Assay outcomes deposited in PubChem BioAssay by National Center for Advancing Translational Sciences (NCATS).
Sampled rows, rich in hits. Any-hit rate of the full collection: about 17%.
TDP1 cell noCPT = qHTS for Inhibitors of human tyrosyl-DNA phosphodiesterase 1 (TDP1): qHTS in cells in absence of CPT | Potency, µM (doses to about 46.2 µM), without a hit: top-dose activity change, negative = growth inhibition, hits mostly inhibitors | DT40 Tdp1-/- hTDP1 cells, no CPT, ATP luminescence, 48 h | 420,000 tested, 15% active | AID 686978, 2013; also: % is scaled to controls: 0 for no effect and ±100 for the full control effect; nearly all actives have a fitted effect of over 55% in size
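Luminescent ATP content (CellTiter-Glo) served as the growth readout. Knockout chicken DT40 cells expressing human TDP1 were exposed to compounds without camptothecin for a minimum 48 hr at 37 °C.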
ATXN2 expr inh = ATXN2 expression inhibition; Potency, µM (titrated, usually from 57 µM), for inactives: top-dose activity change, negative = inhibition, most hits filed as inhibitors; 360,000 tested, 0.72% active; HEK-293 ATXN2-luciferase reporter, luminescence, 24 h; AID 1745845; also: % is scaled to controls: 0 for no effect and ±100 for the full control effect; nearly all actives have a fitted effect of over 55% in size
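qHTS (up to 57 uM final) was run with 24 h compound exposure of reporter cells at 37 °C. Each well was multiplexed: SteadyGlo luminescence measured ATXN2-luciferase expression after a fluorogenic Gly-Phe-AFC viability readout (25 uM final).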
DT40 TDP1 CPT = DT40-hTDP1 cell growth loss with CPT | chicken DT40 Tdp1-/-;hTDP1 cells + 20 nM CPT, ATP luminescence, 48 h | 420,000 tested, 12% active | Potency, µM (doses to about 46.2 µM), inactives show at the highest dose activity change, negative = growth inhibition, usual class: inhibitors; also: % is scaled to controls: 0 for no effect and ±100 for the full control effect; nearly all actives have a fitted effect of over 55% in size
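Chicken DT40 Tdp1-/- cells stably complemented with human TDP1 were seeded at 400 cells/well in medium containing 20 nM camptothecin, exposed to pin-transferred compounds, and grown at 37 °C for at least 48 hr. Viability was read as ATP luminescence.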
TGFb SMAD3 inh = TGF-b pathway inhibition; HepG2 CAGA-GFP TGF-b/SMAD3 reporter, GFP fluorescence, 18 h; TGF-beta stimulated, 500 pg/mL final; Potency, µM (highest dose often 46.1 µM), without a hit: at the top dose activity, negative = inhibition, most hits filed as inhibitors; 410,000 tested, 1.2% active; AID 588855; also: % is scaled to controls: 0 for no effect and ±100 for the full control effect; nearly all actives have a fitted effect of over 65% in size
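Cell-based qHTS in HEPG2 carrying a CAGA-GFP Smad reporter; compounds added before 500 pg/mL final TGF-beta, 18 h incubation at 37 degrees C, GFP fluorescence quantified per cell by imaging cytometry.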
S2 tox = viability counter-screen for ATXN expression inhibitors. 400,000 tested, 0.49% active. Potency, µM (doses to about 56.7 µM), usual class: cytotoxic. S2 cells (HEK-293 line with an ATXN2-luciferase reporter) viability, CellTiter-Fluor protease fluorescence, 24 h; also: nearly all actives have a fitted effect of over 40% in size
HepG2 viability = counter-screen for TGF-b inhibitors: cytotoxicity in HepG2 cells; HepG2 CAGA-GFP viability, ATP luminescence, 18 h; Potency, µM (doses to about 46.1 µM), for inactives: at the top dose activity change, negative = cytotoxicity, usual class: cytotoxic; 410,000 tested, 0.76% active
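HepG2 CAGA-GFP cells (1000/well, DMEM with 1% FBS) received compound, then TGF-beta at 500 pg/mL final, and were incubated 18 hours at 37 degrees C. Viability was read by CellTiter-Glo luminescence. Media-only wells were set as complete cell-killing and DMSO as no toxicity.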
* marks the source's active call; other numbers are inactive results; i = inactive; u = inconclusive; x = no result shown; [ ] = remark or other dose. Calls follow the shape of the dose curve; as a rule, active = well fitted curve in the direction sought with a large enough effect; inconclusive = small, poorly fitted or top-dose-only effect, or another doubt; inactive = no such curve, though single readings can be large; an effect the other way counts as inactive or inconclusive. Potency is read from the fitted curve at half-maximal effect.

SMILES	TDP1 cell noCPT	ATXN2 expr inh	DT40 TDP1 CPT	TGFb SMAD3 inh	S2 tox	HepG2 viability
Cc1ccc(C(=O)c2c(N)c(C(=O)Nc3ccccc3Cl)c3ccccn23)cc1	-8%	-4%	-22%	0%	i	3%
CCCCCc1c(-c2ccc(F)cc2F)ncn1CCc1ccccc1OC	21µM*	u	u	x	u	x
Fc1ccccc1N1CCN(c2c3c(nc4nncn24)CCC3)CC1	21µM*	7%	u	-19%	i	-15%
CC1CCc2c(C(=O)NCc3ccccn3)csc2C1 (stereo not drawn)	-35%	59%	-11%	-1%	i	-7%
COc1ccc(C[C@H]2CN3C(=NC[C@H]3Cc3ccccc3)N2CCNC(=O)CCC2CCCCC2)cc1	26µM*	35µM*	u	u	35µM*	-103%
COc1ccc(C(=O)C2CCCN(C(=O)c3ccccc3C(C)=O)C2)cc1F (stereo not drawn)	u	x	u	2%	i	7%
CC(C)C(NC(=O)c1ccc(C(C)(C)C)cc1)C(=O)OCC(=O)NC(=O)Cc1ccccc1 (stereo not drawn)	-8%	2%	-16%	0%	i	3%
CC(=O)c1ccc(NC(=O)c2ccc(-c3nc(COc4ccc(C)cc4)c(C)o3)cc2)cc1	-8%	2%	-5%	3%	i	-13%
CC[C@H](C)N(C)C(=O)c1cc2ccccc2c(-c2ccccc2Cl)n1	30µM*	x	u	x	x	x
O=C(c1ccccc1)c1ccc(N2CCN(C(=O)c3ccc(F)cc3F)CC2)c(F)c1	u	x	23µM*	2%	i	-25%
CC(NC(c1ccccc1)c1ccccc1)C(=O)N1CCCc2ccccc21 (stereo not drawn)	10µM*	-11%	12µM*	u	i	-8%
CCOC(=O)c1ccc(NC(=O)Cn2ncc(Cl)c(Cl)c2=O)cc1	2.3µM*	u	2.3µM*	u	u	16µM*
COc1ccc(NC(=S)N2C3CCC2CC(NC(=O)NC24CC5CC(CC(C5)C2)C4)C3)c(OC)c1 (stereo not drawn)	u	10%	u	-30%	i	-1%
COc1cccc(-c2cnc(C(O)c3ccc(Cl)c(F)c3)[nH]2)c1 (stereo not drawn)	u	0%	15µM*	-1%	u	-30%
O=C1C2C3C=CC(C3)C2C(=O)N1/N=C/c1cn(Cc2ccccc2)c2ccccc12 (stereo not drawn)	u	-23%	16µM*	4.5µM*	i	-7%
Cc1nc([N+](=O)[O-])cn1CC(=O)c1ccc(Br)cc1	-26%	6%	-12%	1%	i	0%
Cc1ccc(-c2noc(COc3ccc(Br)c(C)c3)n2)cc1	-12%	16%	-3%	-1%	i	-17%
Cc1cc(C)cc(NS(=O)(=O)c2ccc(NC(=S)NC(=O)c3ccc(Br)o3)cc2)c1	16µM*	u	16µM*	u	i	-85%
COc1c(N2CCN(C(=S)NC3CC4CCC3C4)C(C)C2)c(F)cc2c(=O)c(C(=O)O)cn(C3CC3)c12 (stereo not drawn)	23µM*	14%	23µM*	-2%	i	6%
COc1ccc(-c2cc(NC=O)c3ncc(-c4cnn(C)c4)n3c2)cc1	u	-22%	u	u	x	-19%
FC(F)(F)c1ccccc1-c1ccc2nncn2c1	-13%	13%	-20%	u	i	-50%
Cc1ccc(C(=O)N2CCN(C3c4cccc5cccc(c45)C3NS(=O)(=O)c3ccccc3)CC2)cc1 (stereo not drawn)	u	-10%	u	8%	u	-24%
O=C(COc1ccc(-c2nnco2)cc1)NC1CCCc2ccccc21 (stereo not drawn)	u	2%	u	-1%	i	-20%
Cc1cc(C(=O)NC2CCCc3c2cnn3-c2cc(F)cc(F)c2)nn1C (stereo not drawn)	u	7%	u	-13%	i	3%
CCOCCCNc1nc2c(c(=O)[nH]c(=O)n2C)n1CCCc1ccccc1	-18%	12%	-21%	-2%	i	-1%
SMILES	TDP1 cell noCPT	ATXN2 expr inh	DT40 TDP1 CPT	TGFb SMAD3 inh	S2 tox	HepG2 viability
COc1ccc(CNc2nc3nc4c(c(=O)n3[nH]2)CCC4)cc1	-22%	0%	0%	-2%	i	-28%
O=C(N/N=C/C(Br)=C/c1ccccc1)c1ccccc1F	23µM*	-18%	12µM*	-14%	i	-12%
Cc1ccc(Nc2nc(-c3ccc(O)c(O)c3)cs2)nc1	1.3µM*	13%	1µM*	u	i	-28%
CCOC(=O)C1CCCN(C(=O)c2cc(S(=O)(=O)Nc3ccccc3OC)ccc2C)C1 (stereo not drawn)	u	-7%	-23%	15%	i	42%
O=C(CSc1nnc(-c2ccccc2Cl)o1)Nc1ccccn1	u	x	u	-13%	i	-41%
O=C(NC(=S)N1CCN(Cc2ccc3c(c2)OCO3)CC1)c1ccc(Cl)cc1	21µM*	0%	u	-27%	i	-32%
O=C(NC1CCCCC1)c1ccc(CSc2nc3cccnc3n2Cc2ccccc2F)cc1	21µM*	u	u	u	u	-26%
Cc1cc(=O)[nH]c(NN=Cc2cc(Br)ccc2O)n1	2.9µM*	u	2.6µM*	u	u	-7%
O=C(c1cccc(S(=O)(=O)N2CCCCC2)c1)N(CCc1ccccc1)Cc1ccccc1	u	-17%	18µM*	u	u	-6%
Cc1cc2c(cc(C(=O)OCC(=O)NCc3cccs3)n2C(C)C)o1	0.73µM*	-14%	0.82µM*	u	i	-13%
CN(c1cc2c(c3c1ccn3C)C1CCC2O1)C1CCCCC1 (stereo not drawn)	u	-24%	u	u	u	12%
CC(=O)Nc1ccc(NC(=O)c2cc(-c3ccc(C)c(C)c3O)n[nH]2)cc1	-20%	-3%	-29%	-1%	i	10%
COc1ccc(S(=O)(=O)N(C)CC(=O)N2CCN(c3ccccc3)CC2)cc1	-23%	-9%	-7%	7%	i	-1%
Cc1ccc(C)c(N2CCN(C(=O)c3cc(S(=O)(=O)N4CCCCCC4)cn3C)CC2)c1	u	u	u	u	u	-3%
CCc1noc(C)c1C(=O)NCCN1C(=O)S/C(=C\c2ccccc2F)C1=O	18µM*	x	18µM*	0%	u	-5%
